PLK1 PBD block – PLK1 (human) polo-box domain binding inhibition; P53350; Plk1 PBD binding of FITC phosphopeptide, fluorescence polarization; Potency, µM, actives largely listed as inhibitors; actives 2.8% (n = 360,000); also: series mostly up to about 57 µM; nearly all actives have a fitted effect of over 65% in size
JMJD2A Tudor inh – inhibitors of human JMJD2A Tudor domain | AID 504339 | O75164 | AlphaScreen JMJD2A-Tudor / H3K4me3 peptide binding | actives 4.4% (n = 390,000) | Potency, µM (series often up to 114 µM), actives largely listed as inhibitors; also: nearly all actives have a fitted effect of over 50% in size
G9a inh – blocks human histone lysine methyltransferase G9a. Q96KQ7. G9a H3K9 monomethylation, AlphaScreen, 2 h. Potency, µM (doses to about 102 µM), most hits filed as inhibitors. actives 8.8% (n = 350,000). AID 504332; also: nearly all actives have a fitted effect of over 75% in size
Target sequence (Q96KQ7 913-1193 limits assumed): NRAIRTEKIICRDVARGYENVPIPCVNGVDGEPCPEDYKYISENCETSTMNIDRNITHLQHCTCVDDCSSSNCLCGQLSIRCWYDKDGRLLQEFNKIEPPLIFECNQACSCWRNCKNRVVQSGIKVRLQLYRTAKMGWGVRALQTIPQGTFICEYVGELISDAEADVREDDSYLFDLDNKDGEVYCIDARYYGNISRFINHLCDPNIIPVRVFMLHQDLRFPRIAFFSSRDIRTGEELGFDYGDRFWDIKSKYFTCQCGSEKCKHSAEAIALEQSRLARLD
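Readings reflect AlphaScreen signal from monomethyl-H3K9 antibody detection. HMT at 20 nM; substrate b-H3K9 500 nM; cofactor SAM 20 uM; 2 h RT reaction; compounds tested as titrations in qHTS with 15 min preincubation.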
BAZ2B block – inhibitors of human BAZ2B bromodomain; Q9UIF8; AlphaScreen BAZ2B-H3K14Ac peptide displacement; Potency, µM (titrated, usually from 114 µM), usual class: inhibitors; actives 4.4% (n = 360,000); AID 504333; also: nearly all actives have a fitted effect of over 60% in size
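AlphaScreen displacement of biotin-H3(5-23)K14Ac peptide (50 nM final) from BAZ2B (50 nM final) in PBS pH 7.4, 0.01% Tween-20; complex preformed 30 min RT, then compounds (top 110 uM) 30 min RT, beads 20 min dark.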
PI5P4K alpha inh – blocks human PI5P4K alpha kinase activity. P48426. PI5P4Kalpha enzyme, ADP-Glo luminescence, 60 min; active compounds read low. max response, %. actives 1.2% (n = 330,000); active = max response of -50% or lower; inconclusive = between -30% and -50%; inactive = -30% or higher; also: value at the top dose of about 77 µM
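ADP-Glo luminescence end-point read after a 60 min room-temperature kinase reaction of PI5P4Kalpha plus substrate, initiated with ATP at 5 microM final. Buffer: 0.038 M HEPES pH 7.4, EGTA, 0.1% CHAPS, 5% DMSO.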
HP1b binding inh – HP1-beta chromodomain-methylated histone interaction inhibition. actives 0.56% (n = 390,000). P83916. Potency, µM (titrated, usually from 114 µM), most hits filed as inhibitors. AlphaScreen HP1-beta / biotin-H3K9me3 peptide binding; also: nearly all actives have a fitted effect of over 70% in size
Target sequence (P83916 whole entry, looked up): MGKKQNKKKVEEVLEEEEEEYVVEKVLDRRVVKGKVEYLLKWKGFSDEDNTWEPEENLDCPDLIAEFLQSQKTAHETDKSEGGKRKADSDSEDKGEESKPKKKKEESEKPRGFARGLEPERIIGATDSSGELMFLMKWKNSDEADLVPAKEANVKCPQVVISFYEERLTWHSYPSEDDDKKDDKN
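HP1-beta protein (50 nM final) preincubated 30 min at room temperature with biotinylated H3(1-18)K9me3 peptide (50 nM) in PBS pH 7.4, 0.01% Tween-20, then compound added for 30 min. AlphaScreen streptavidin donor/nickel chelate acceptor beads (10 ug/mL final), 30 min dark, luminescence read.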
Each line names hits and unclear results; the compound was inactive in the other large screens. A selection: hits, their analogues and other compounds. The true share with any hit is near 12%. Unless noted, calls follow the shape of the dose curve; as a rule, active = well fitted curve in the direction sought with a large enough effect; inconclusive = small, poorly fitted or top-dose-only effect, or another doubt; inactive = no such curve, though single readings can be large; an effect the other way counts as inactive or inconclusive.

CCC1=NN2C(=N)/C(=C\c3ccc(OCc4cc(=O)n5nc(CC)sc5n4)c(OC)c3)C(=O)N=C2S1	PLK1 PBD block inconclusive, JMJD2A Tudor inh inconclusive, G9a inh inconclusive, BAZ2B block 79µM, PI5P4K alpha inh -71
CCc1nc(Nc2ccccc2OC)c2oc3ccccc3c2n1	G9a inh 50.1µM
Cc1cccc(NC(=O)CCc2nc3sc4c(c3c(=O)[nH]2)CCCC4)c1	none
Cc1ncoc1C(=O)N1CCCC(C(=O)c2ccc(C(F)(F)F)cc2)C1 (stereo unspecified)	G9a inh 25µM
O=C(CCC1N=C2c3ccccc3N=C(SCC(=O)Nc3ccc(F)cc3)N2C1=O)NCc1ccco1 (stereo unspecified)	none (no result: PLK1 PBD block, PI5P4K alpha inh)
O=C(CN1CCN(c2ccccc2)CC1)c1c[nH]c2ccccc12	none
O=C1C=C(NCc2ccc(Cl)cc2)CC(c2ccco2)C1 (stereo unspecified)	JMJD2A Tudor inh inconclusive, BAZ2B block 50.1µM, PI5P4K alpha inh inconclusive, HP1b binding inh inconclusive
CC(C)Cc1nn2cc(-c3cccc(Br)c3)nc2s1	BAZ2B block inconclusive (no result: PLK1 PBD block, PI5P4K alpha inh)
CCn1c(CSc2nc3ccccc3[nH]2)n[nH]c1=S	JMJD2A Tudor inh 6.3µM, G9a inh inconclusive (no result: PI5P4K alpha inh)
NC(N)=Nc1ccc(C=C2C=Cc3ccccc32)cc1	JMJD2A Tudor inh inconclusive (no result: G9a inh, BAZ2B block)
CC(=O)Nc1cccc(NC(=O)CSc2nnc(NC(=O)c3ccco3)s2)c1	G9a inh inconclusive
CC(=O)N1CCc2cc(S(=O)(=O)Nc3ccc(C)c(C)c3)ccc21	none (no result: PLK1 PBD block, G9a inh, BAZ2B block, PI5P4K alpha inh, HP1b binding inh)
CCn1c(=O)n(CC)c2cc(N3CCCC3)c(NC(=O)c3ccccc3F)cc21	PLK1 PBD block 24µM, JMJD2A Tudor inh 56µM, G9a inh 40µM, BAZ2B block inconclusive, HP1b binding inh inconclusive
O=C(c1ccncc1)N(Cc1ccccc1)Cc1nc2ccccc2c(=O)[nH]1	none
Cc1ccc(C2NC(=S)N3C(c4ccc(C)cc4)NC(=S)N23)cc1 (stereo unspecified)	PI5P4K alpha inh -79 (no result: JMJD2A Tudor inh, G9a inh, BAZ2B block, HP1b binding inh)
CC(C)CC(=O)Nc1nnc(CCc2ccccc2)s1	none
Nc1cc(C(=O)N/N=C/c2cccc([N+](=O)[O-])c2)n[nH]c1=O	JMJD2A Tudor inh inconclusive, G9a inh inconclusive, BAZ2B block 56µM
CC(=O)Nc1ccc(CN(C)c2c(C)nc3ccc(C(=O)NC4CCN(Cc5ccccc5)CC4)cn23)cc1	none (no result: JMJD2A Tudor inh, G9a inh, BAZ2B block, HP1b binding inh)
Cc1cc(C)nc(SCC(=O)Nc2ccc3c(c2)OCO3)n1	none (no result: G9a inh)
COc1cccc(C(c2c(C)[nH]n(-c3ccccc3)c2=O)c2c(C)[nH]n(-c3ccccc3)c2=O)c1O	PLK1 PBD block 21µM, JMJD2A Tudor inh inconclusive
Cc1cc(NC(=O)CSc2nnc(-c3ccc(O)cc3)o2)no1	none (no result: G9a inh)
CC(C)c1ccc(C(CC(=O)O)N2Cc3ccccc3C2=O)cc1 (stereo unspecified)	none
CCN(CC)CCN1C(=O)c2ccccc2NC1c1ccc(OC)c(COc2ccc(NC(C)=O)cc2)c1 (stereo unspecified)	none (no result: PLK1 PBD block, G9a inh, BAZ2B block, PI5P4K alpha inh)
C=C(C)CN(CC)c1nc(N)c2c(N)nc3c(c2c1C#N)CC(=O)N3C12CC3CC(CC(C3)C1)C2	PI5P4K alpha inh -87
Cc1ccc(CSCC(=O)N(CCC(C)C)c2c(N)n(Cc3ccccc3)c(=O)[nH]c2=O)cc1	none
O=C(Cn1ncc(Cl)c(Cl)c1=O)N1CCN(Cc2ccccc2)CC1	G9a inh 56µM
C[N+]1(C)[C@@H]2CC(OC(=O)C(O)(c3cccs3)c3cccs3)C[C@H]1[C@@H]1O[C@@H]12 (stereo partly specified)	none (no result: PLK1 PBD block, JMJD2A Tudor inh, BAZ2B block, PI5P4K alpha inh, HP1b binding inh)
O=c1c2cc(N3CCOCC3)ccc2[nH]c(=S)n1CCc1ccccc1	none
COc1cc(C(=O)OCC(=O)c2cc(C)n(C)c2C)cc(OC)c1OC	PLK1 PBD block 17µM, JMJD2A Tudor inh 32µM, HP1b binding inh inconclusive
COC(=O)c1sccc1S(=O)(=O)N(CC(=O)Nc1cccc(C)c1C)c1ccc(C)c(C)c1	none (no result: PLK1 PBD block, PI5P4K alpha inh)
N=c1c2c(-c3ccccc3)c(-c3ccccc3)n(Cc3ccccc3)c2ncn1CCCn1ccnc1	JMJD2A Tudor inh inconclusive, G9a inh inconclusive, BAZ2B block 50µM
CCOC(=O)C1CCCN(C2=NC(=O)/C(=C/c3ccc(OC)cc3)S2)C1 (stereo unspecified)	none
CCCN1CCC(=O)N(CCSc2ccc(Br)cc2)CC1	none (no result: PLK1 PBD block, G9a inh, BAZ2B block, PI5P4K alpha inh)
O=C(N/N=C/c1ccc([N+](=O)[O-])o1)C(=O)Nc1ccc(C(=O)O)cc1	none
O=C(O)c1ccc(C(=O)c2ccc3c(c2)C(=O)N(Cc2ccco2)C3=O)cc1	PI5P4K alpha inh -71
